FBA Mtb inh: Mtb fructose-bisphosphate aldolase inhibition | P9WQA3 | purified M. tuberculosis FBA, fluorescence read-out | inhibition, % at 1 µM | actives 2.3% (n = 360,000) | AID 588726; in the data active means inhibition above about 27%;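 further: 0% = vehicle and 100% = reference inhibitor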
Target sequence (P9WQA3 whole entry, looked up): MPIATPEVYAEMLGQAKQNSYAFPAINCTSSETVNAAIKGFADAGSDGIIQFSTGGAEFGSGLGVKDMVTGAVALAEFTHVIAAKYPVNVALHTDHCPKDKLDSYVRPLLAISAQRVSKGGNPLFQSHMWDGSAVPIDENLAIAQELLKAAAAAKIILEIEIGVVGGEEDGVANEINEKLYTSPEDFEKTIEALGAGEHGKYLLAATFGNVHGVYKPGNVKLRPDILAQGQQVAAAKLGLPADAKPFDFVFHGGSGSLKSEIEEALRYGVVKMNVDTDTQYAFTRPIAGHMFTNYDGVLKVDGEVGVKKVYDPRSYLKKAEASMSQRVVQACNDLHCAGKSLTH
GDH-TPI counter: GDH-TPI coupled enzyme inhibition counter-screen | GDH-TPI coupled enzyme counterscreen, NADH absorbance | inhibition, % at 4.8 µM | actives 1.2% (n = 360,000); in the data active means inhibition above about 30%;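 further: 0% = DMSO wells and 100% = wells lacking the enzyme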
Bead autofluor: compound fluorescence in toxin protease inhibitor counterscreen | actives 3.1% (n = 360,000) | compound autofluorescence counterscreen, microsphere flow cytometry; active compounds read high | fluorescence intensity (concentration not given with the values); in the data active means fluorescence intensity above about 16000; inconclusive means no clear call, values can overlap the other calls
BoNT A protease: BoNT A light chain protease inhibition | multiplex microsphere protease substrate cleavage, flow cytometry | inhibition, % at 10 µM | actives 0.17% (n = 360,000) | AID 588499; further: plate controls were buffer without enzyme for full effect and enzyme alone for no effect
BoNT-F LC inh: BoNT F light chain protease inhibition; Multiplex microsphere protease cleavage assay, flow cytometry; AID 588497; inhibition, % at 10 µM; actives 0.22% (n = 360,000); in the data active means inhibition above about 35%, passing the limit was not always enough; inconclusive means no clear call, values can overlap the other calls; further: plate controls were buffer without enzyme for full effect and enzyme alone for no effect
Anthrax LF prot: anthrax lethal factor protease inhibition | actives 0.12% (n = 360,000) | inhibition, % at 10 µM | multiplex microsphere protease cleavage assay, LF | P15917; further: plate controls were buffer without enzyme for full effect and enzyme alone for no effect
* marks the source's active call; other numbers are inactive results; ? = inconclusive; . = no result given; + = active, no number. A selection: hits, their analogues and other compounds. The true share with any hit is near 6.7%. Unless noted, no stated cut-off is given here; in the data, active means inhibition above about 30%; inconclusive means no clear call, values can overlap the other calls; inactive means below that.

SMILES | FBA Mtb inh | GDH-TPI counter | Bead autofluor | BoNT A protease | BoNT-F LC inh | Anthrax LF prot
COc1cccc(-n2c(SCC(=O)N3CCOCC3)nc3c([nH]c4ccccc43)c2=O)c1 | 0 | 33* | 13304 | 0 | 0 | 3
COc1ccc(-c2cc(=O)c3ccccc3o2)cc1 | + | 32* | 4822 | 0 | 0 | 0
Cc1ccc2oc(-c3ccccc3C(=O)O)cc(=O)c2c1 | 7 | 5 | 5076 | 0 | -17 | -3
CN(C)c1ccc(NC(=O)c2cc3c(=O)n4ccccc4nc3n2C)cc1 | 5 | 23 | ? | -1 | -11 | -6
COc1ccc(C2C3=C(CC(c4ccco4)CC3=O)Nc3ccccc3N2C(C)=O)cc1 (stereo unspecified) | 1 | 34* | 4706 | 0 | 1 | 0
Cc1nc2c(oc3ccccc32)c(=O)o1 | -1 | -7 | 16908* | 0 | -3 | -3
O=[N+]([O-])c1cc(/C=N\Nc2nc(-c3ccccc3)cs2)ccc1O | -3 | 34* | 4040 | 0 | -2 | -11
O=c1c2c3c(sc2n(CCN2CCOCC2)c(=O)n1Cc1ccco1)CCCCC3 | -3 | 10 | ? | -4 | 0 | ?
Cc1ccc(C(=O)c2cc3ccccc3o2)cc1[N+](=O)[O-] | -4 | 9 | 2619 | 1 | 0 | -1
COc1cc2cc(C(c3nnnn3C3CCCC3)N3CCCCCC3)c(=O)[nH]c2cc1OC (stereo unspecified) | 10 | 4 | 20987* | -1 | -4 | 0
S=c1[nH]cnc2sc(-c3ccccc3)cc12 | -3 | 52* | 4103 | 1 | -2 | 1
COc1ccccc1NC(=O)Nc1ccccc1C#N | 10 | 0 | 3608 | 1 | 11 | 15
Cc1nn(-c2ccccc2)c(C)c1/C=N/NC(=O)c1ccccc1O | 7 | 22 | 3079 | 6 | 88* | -1
COc1cc(/C=C2\C(=N)N3N=C(C)SC3=NC2=O)cc(OC)c1OCCOc1ccccc1C | 2 | 13 | 3860 | 2 | 55* | -5
O=C(CN1CCN(Cc2ccccc2)C1=O)NCc1ccc(Cl)cc1 | 2 | 3 | 5174 | -1 | -5 | 0
CN(C)c1ccc(C(=O)Nc2nnc(C3=COCCO3)o2)cc1 | 3 | 41* | 3167 | 0 | 1 | -2
CCc1c(C)nc(N)nc1Cl | -3 | 10 | 4461 | 1 | 4 | -6
O=C1CCN(S(=O)(=O)c2ccccc2)CCN1CCOCc1ccc(C(F)(F)F)cc1 | 6 | 9 | 3041 | 0 | -6 | -2
Nc1[nH]c(C(=O)c2ccccc2)c(-c2ccccc2C(F)(F)F)c1C(=O)NCCc1cccs1 | . | . | 6285 | 0 | 6 | -5
CN(C)C(=O)N1CCN(S(=O)(=O)c2ccc3ccccc3c2)CC1 | 4 | 8 | 2816 | 1 | 12 | -8
Cc1sc2nc(SCC(=O)NCCOCCO)n(C)c(=O)c2c1C | -2 | 3 | 21931* | 3 | 3 | -3
COc1ccc(NC(=O)C(F)(OC)C(F)(F)F)c(OC)c1 (stereo unspecified) | 0 | -11 | 11336 | 0 | 1 | 0
CC(O)(CS(=O)(=O)Cc1ccccc1)C(=O)Nc1ccc(C(F)(F)F)cc1 (stereo unspecified) | 3 | 7 | 23000* | ? | -2 | 1
CSc1ccccc1NC(=O)Cn1nc([N+](=O)[O-])c(Cl)c1C | -2 | -11 | 4933 | 0 | 0 | -4
Cc1c(C)c2c(OCC(=O)NCc3ccccn3)cc3c(c2oc1=O)CCC(C)(C)O3 | + | 24 | 5086 | 0 | 0 | 0
SMILES | FBA Mtb inh | GDH-TPI counter | Bead autofluor | BoNT A protease | BoNT-F LC inh | Anthrax LF prot
CCOc1ccc(OCc2ccc(C(=O)N3N=C(C(F)F)CC3(O)C(F)F)o2)cc1 (stereo unspecified) | -2 | 3 | 17666* | -4 | -3 | -4
Cc1cc(C(F)(F)F)nc(SCC(=O)c2cccc([N+](=O)[O-])c2)n1 | 2 | 1 | 17551* | -5 | -8 | 1
CCOC(=O)Cn1c(=O)oc2cc(S(=O)(=O)N(CCN(C)C)Cc3ccccc3)ccc21 | -1 | -4 | 23509* | -2 | -4 | -5
CCN1CCN(c2ccc(NC(=O)c3cccc4ncccc34)cc2)CC1 | -3 | 6 | 22120* | ? | -10 | -12
Cc1ccc(C2/C(=C(/O)c3ccccc3)C(=O)C(=O)N2CCN2CCOCC2)o1 (stereo unspecified) | 0 | -8 | 20379* | 1 | 1 | -2
Cc1cc(C(=O)O)ccc1-c1ccc(/C=N/n2cnnc2)o1 | 6 | 50* | 3798 | 2 | 7 | 0
CCOc1c(Br)cc(CNCc2cccs2)cc1OC | -2 | -5 | 2606 | -2 | -20 | -1
Cc1ccc(N2CCN(S(=O)(=O)c3ccc(-n4cnnn4)cc3)CC2)c(C)c1 | -3 | -8 | 5331 | 0 | 1 | 1

Source: PubChem
